Source: PubChem BioAssay (several laboratories)
Most compounds without a hit are left out; they make up all but 3.8% or so of the library.
ERa SRC1 pot: enhances coactivator binding to human estrogen receptor alpha. actives 1.3% (n = 86,000). P03372. coactivator binding (% of control), % at 25.6 µM. TR-FRET ERalpha-LBD/SRC-Cy5 coactivator binding, 2 h; 100 = basal binding, no effect; in the data active means activity above about 200%;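 further: binding measured in presence of low estradiol as agonist stimulus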
Target sequence (P03372 whole entry, looked up, the tested form may be a part): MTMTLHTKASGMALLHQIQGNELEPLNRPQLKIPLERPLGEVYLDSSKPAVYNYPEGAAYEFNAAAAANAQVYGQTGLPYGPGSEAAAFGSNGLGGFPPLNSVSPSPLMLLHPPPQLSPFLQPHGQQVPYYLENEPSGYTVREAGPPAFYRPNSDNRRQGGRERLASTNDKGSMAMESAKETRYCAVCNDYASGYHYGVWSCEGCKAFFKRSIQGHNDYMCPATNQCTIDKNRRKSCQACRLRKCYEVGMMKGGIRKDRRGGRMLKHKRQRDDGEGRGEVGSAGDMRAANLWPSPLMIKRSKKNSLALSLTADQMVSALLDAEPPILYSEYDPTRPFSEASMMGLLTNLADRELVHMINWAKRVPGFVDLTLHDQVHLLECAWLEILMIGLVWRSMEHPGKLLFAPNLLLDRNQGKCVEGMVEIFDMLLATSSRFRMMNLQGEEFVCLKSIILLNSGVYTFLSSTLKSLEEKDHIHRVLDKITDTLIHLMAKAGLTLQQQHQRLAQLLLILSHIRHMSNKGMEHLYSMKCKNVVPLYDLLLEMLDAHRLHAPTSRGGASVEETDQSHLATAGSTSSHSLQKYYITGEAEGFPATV
Smad3 FoxH1 inh: inhibitors of human Smad3 transcription factor binding; P84022; TR-FRET Smad3/Dy647-FoxH1 peptide binding, europium anti-His; inhibition, % at 25 µM; actives 0.29% (n = 88,000); AID 630;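 active means compounds that reduce the energy-transfer binding signal between the protein and its labelled peptide by more than half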
ERa coact inh: ER-alpha (human) coactivator binding inhibition. TR-FRET ER-alpha LBD / SRC-1 peptide, estradiol-bound. actives 1.7% (n = 86,000). AID 629. inhibition, % at 25.6 µM. P03372; in the data active means inhibition above about 50%
Candida biofilm: kills Candida albicans biofilms; C. albicans biofilm + clotrimazole, Alamar Blue; inhibition, % at 6 µM; actives 0.14% (n = 85,000);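 active means inhibition above 20%; inactive means inhibition below 20%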;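 further: preformed 24 hr biofilms exposed to compound for 48 hr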
ERb SRC1 inh: blocks coactivator binding to human estrogen receptor beta. TR-FRET ER-beta LBD / SRC1-Cy5 peptide binding; receptor agonist-loaded with 1 µM estradiol. Q92731. actives 1.3% (n = 86,000). AID 633. inhibition, % at 25.6 µM;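 active means compounds whose percent inhibition of the receptor-coactivator binding signal exceeds about 50% in the single-dose screen, limit read from the data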
Each line names hits and unclear results; the compound was inactive in the other large screens; [ ] = dose if it differs, or a comment.

Cc1cc(C)c2c(SCc3ccc(Cl)cc3Cl)nc(N)nc2n1	none (no result: ERa SRC1 pot, ERa coact inh, Candida biofilm, ERb SRC1 inh)
O=C(NCc1ccccc1)c1ccc(C(=O)N(C2CCCCC2)C2CCCCC2)cc1	Candida biofilm 76
CC1(C)Cc2c(ccc3ccccc23)C(c2cc3ccccc3oc2=O)=N1	ERa coact inh 60[fluorescence artefact?]
Cc1c(C(=O)N2CCN(c3ccccn3)CC2)sc2ncnc(N3CCN(c4ccccc4)CC3)c12	ERa SRC1 pot 207[fluorescence artefact?]
CCOC(=O)c1c(C)[nH]c(C(=O)COC(=O)c2ccc(N3CCCC3=O)cc2)c1C	ERa SRC1 pot 217.5[fluorescence artefact?], ERa coact inh 51.3[fluorescence artefact?]
CC12CCCCC1(O)[N+](=O)C1=C(CCCC1)N2[O-] (centres undefined)	ERb SRC1 inh 66.5
COc1cc(N=C(N)N=C(N)N)c2ncccc2c1	none (no result: ERa SRC1 pot, ERa coact inh, Candida biofilm, ERb SRC1 inh)
CCS(=O)(=O)NCc1csc(-c2ccccc2)n1	Candida biofilm 25
CC(C)(C)c1ccc(-c2nnc3sc(-c4ccccn4)nn23)cc1	ERa SRC1 pot 262
Cc1ccnc(SCC(=O)Nc2oc(-c3ccccc3)c(-c3ccccc3)c2C#N)n1	none
CCC1CCCCN1C(=O)c1c[nH]c2ccc(S(=O)(=O)N(C)c3ccc(Cl)cc3)cc2c1=O (centres undefined)	ERa coact inh 58[fluorescence artefact?]
O=C(NCc1ccccn1)c1ccc(/C=N/O)nc1	ERb SRC1 inh 66[fluorescence artefact?]
O=c1[nH]c(SCc2c(Cl)c(Cl)c(Cl)c(Cl)c2Cl)nc(=S)[nH]1	none (no result: ERa SRC1 pot, ERa coact inh, Candida biofilm, ERb SRC1 inh)
COC(=O)C1=C(O)/C(=C\c2ccc(CNC(=O)C(=O)Nc3ccc(C)c(C)c3)o2)N=C1C	ERa coact inh 74
Nc1ccc(NC(=O)c2cccs2)c(Cl)c1	ERa SRC1 pot 237[fluorescence artefact?]
CCCCNc1cc(=O)oc2ccccc12	none
Oc1ccc(N=Cc2ccc(-c3cccs3)s2)cc1	ERb SRC1 inh 62[fluorescence artefact?]
CC1(C)[C@H]2CC[C@]1(C)[C@H](OC(=O)/C=C/c1ccccc1)C2	none (no result: ERa SRC1 pot, ERa coact inh, Candida biofilm, ERb SRC1 inh)
COC(=O)c1cc(COc2ccc3oc(C)c(C(=O)OC(C)C)c3c2)c(C)o1	none
COc1cc(-c2c(C#N)c(N)nc(SCc3ccncc3)c2C#N)cc(OC)c1OC	none
CCC(C)(C)n1nnnc1C(c1cc2cc(C)cc(C)c2[nH]c1=O)N1CCN(Cc2ccc3c(c2)OCO3)CC1 (centres undefined)	ERa SRC1 pot 227[fluorescence artefact?]
Cc1cccc(OCC(=O)Nc2cccc(-c3nnc(-c4ccccc4)o3)c2)c1C	ERa coact inh 72[fluorescence artefact?]
Cc1nnc(NC(=O)c2ccc(-c3cccc(C(F)(F)F)c3)o2)s1	ERa SRC1 pot 288
C/C(=N\[N+](C)(C)C)c1ccc(C)c(C)c1	none (no result: ERa SRC1 pot, ERa coact inh, Candida biofilm, ERb SRC1 inh)
N#Cc1c(N)sc(=S)c2c1CCCCC2	ERb SRC1 inh 57[fluorescence artefact?]
Cc1ccc(-n2c(SCC(=O)Nc3ccc4c(c3)OCO4)nnc2-c2cccs2)cc1	ERa SRC1 pot 378[fluorescence artefact?], ERa coact inh 85[fluorescence artefact?]
N#Cc1c(-c2ccc(Br)cc2)nc2n(c1=O)CCCS2	ERa SRC1 pot 239
CC1CCN(S(=O)(=O)c2ccc(NC(=O)Cn3nnc(-c4ccccc4F)n3)cc2)CC1	ERa coact inh 86.2[fluorescence artefact?], ERb SRC1 inh 62.3[fluorescence artefact?]
O=C(Nc1cccc2nsnc12)c1ccc2c(c1)OCCO2	none
CC1=CC2(O)OCCN(CCO)C2=CC1=O (centres undefined)	ERa coact inh 78[fluorescence artefact?], ERb SRC1 inh 86[fluorescence artefact?]
O=C(CCn1ccc2ccccc21)Nc1ccc(N2CCOCC2)cc1	none
O=C(Nc1ccn(C2CC(OC(=O)c3ccccc3)C(CO)O2)c(=O)n1)c1ccccc1 (centres undefined)	ERa SRC1 pot 507[fluorescence artefact?] (no result: Candida biofilm)
Cc1ccc(C(=O)O)cc1-c1ccc(/C=C2/NC(=O)N(c3ccccc3)C2=O)o1	ERa coact inh 80[fluorescence artefact?], ERb SRC1 inh 81[fluorescence artefact?]
N=C(N)SCc1cccc(-c2nc3ccccc3c(=O)o2)c1	none (no result: ERa SRC1 pot, ERa coact inh, Candida biofilm, ERb SRC1 inh)
CCOc1cc(N2CCOCC2)c(OCC)cc1NC(=O)COc1ncnc2ccc(Br)cc12	ERa coact inh 54.3[fluorescence artefact?]
COc1ccccc1C(=O)Nc1c2c(nn1-c1cccc(C)c1C)CS(=O)(=O)C2	ERa SRC1 pot 410[fluorescence artefact?]
Cn1nnnc1SCC(=O)NCc1ccco1	none
CC(C)(C)c1nnc2sc(SC/C(O)=C(\C#N)c3nc4ccccc4[nH]3)nn2c1=O	ERa coact inh 69[fluorescence artefact?], ERb SRC1 inh 62
O=C(COC(=O)CCOc1ccccc1)NCc1ccco1	ERa coact inh 70, ERb SRC1 inh 62[fluorescence artefact?]
O=C(O)C1CCN(S(=O)(=O)/C=C/c2ccccc2)CC1	none
CN(C)S(=O)(=O)N(Cc1ccc(Br)cc1)c1ccccc1	none
Cc1ccc(N2C(=O)c3ccc(C(=O)O)cc3C2=O)cc1C	none
O=C(Nc1ccc2c(c1)nc1n2CCN(C2CCCCC2)C1)c1ccco1	ERa coact inh 61, ERb SRC1 inh 53
COc1ccc(C(C)=O)cc1COC(=O)c1ccc(OCc2c(C)noc2C)cc1	ERa SRC1 pot 277, ERa coact inh 55[fluorescence artefact?]
CCOc1ccc2[nH]c(=O)c(CN(Cc3ccc(F)cc3)C(=O)N3CCCC3)cc2c1	ERa SRC1 pot 331[fluorescence artefact?]
COc1ccc(CCn2c(N)cc(=O)[nH]c2=S)cc1OC	ERb SRC1 inh 58.5[fluorescence artefact?]
CCCC(c1cc(C(C)(C)C)c(O)cc1C)c1cc(C(C)(C)C)c(O)cc1C	none (no result: ERa SRC1 pot, ERa coact inh, Candida biofilm, ERb SRC1 inh)
Clc1ccc(-c2nn3c(-c4ccncc4)nnc3s2)c(Cl)c1	ERa SRC1 pot 330
CC(=O)C1=C(O)C(=O)N(c2ccc(C)cc2)C1c1ccccn1 (centres undefined)	none
COc1ccc(-c2n[nH]c(C)c2-c2ccc(Cl)cc2)c(O)c1	none
O=C(CN1C(=O)c2ccccc2C1=O)Nc1ccc(N2CCOCC2)cc1	none
COc1ccc(-c2noc(CCC(=O)N3CCN(c4cc(C)ccc4C)CC3)n2)cc1	none
O=C(Nc1ccc(N2CCOCC2)cc1)c1ccncc1	none
COc1ccc(/C=N/n2cc(-c3ccccc3)nc2N)cc1	none
C[C@@]12CC[C@H]3c4ccc(OCC(=O)O)cc4CC[C@@H]3[C@H]1CCC2=O	none (no result: ERa SRC1 pot, ERa coact inh, Candida biofilm, ERb SRC1 inh)
COc1ccc(-c2nnnn2CCc2ccccc2)cc1	none
CC(C)c1ccc(-c2c(C#N)c(N)nc(SCC(=O)N3CCCCC3)c2C#N)cc1	ERa coact inh 50[fluorescence artefact?]
CCn1c(SCC(=O)NC(=O)NCc2ccco2)nnc1-c1cccs1	none
C[Si](C)(c1ccc(C(=O)O)cc1)c1ccc(C(=O)O)cc1	none (no result: ERa SRC1 pot, ERa coact inh, Candida biofilm, ERb SRC1 inh)
CS(=O)(=O)N1CCN(c2ccc(NC(=O)C(c3ccccc3)c3ccccc3)cc2)CC1	none
COc1cc2[nH]c(=S)n(N(C(C)=O)C(C)=O)c(=O)c2cc1OC	ERa SRC1 pot 201[fluorescence artefact?]
CCN(CC)c1ccc(NC(=O)c2cnn(CC)c2)cc1	ERb SRC1 inh 78[fluorescence artefact?]
O=C(O)[C@H]1CCCN1Cc1c[nH]c2ccccc12	none (no result: ERa SRC1 pot, ERa coact inh, Candida biofilm, ERb SRC1 inh)
O=C(OCC#CCSc1nnc(-c2cccc3ccccc23)o1)c1ccco1	none
O=C(NC1=NCCS1)c1ccc(-c2ccc(Cl)cc2)o1	none
O=C(COc1ccc(Br)cc1)Nc1ccc(-c2nnc(-c3ccco3)o2)cc1	ERa SRC1 pot 268[fluorescence artefact?]
CCc1cccc2c(C(=O)Cn3nnc(-c4ccc(OC)c(OC)c4)n3)c[nH]c12	ERa coact inh 61.5
COc1ccc(CCN2C(=O)C3C4C=CC(C3C2=O)C2C(=O)N(CCc3ccc(OC)c(OC)c3)C(=O)C42)cc1OC (centres undefined)	none
Nc1cc(N)cc(-c2nc3ccccc3[nH]2)c1	none
c1c[nH]c(CN2CCN(Cc3ncc[nH]3)CC2)n1	none (no result: ERa SRC1 pot, ERa coact inh, Candida biofilm, ERb SRC1 inh)
CCOCCCNS(=O)(=O)c1ccc(Br)cc1	none
COc1cccc(-c2ccc(-c3noc(-c4cccs4)n3)c(OC)n2)c1	ERa SRC1 pot 310.3[fluorescence artefact?]
CCN(CC)S(=O)(=O)c1ccc2[nH]cc(C(=O)NCCN3CCCCCC3)c(=O)c2c1	none
